# Test results reported in PubChem BioAssay AID493056 (National Center for Advancing Translational Sciences (NCATS), 2011).
# In all, about 360,000 compounds went through this assay and about 2,400 (0.67%) were called active. No stated cut-off is given here; in the data, active means enhancement above about 30%; inactive means the rest. This excerpt belongs to a sample that is enriched for actives.
# Target: Thyrotropin-releasing hormone receptor (Homo sapiens) (UniProt P34981)
# Experiment: qHTS for Small Molecule Agonists and Allosteric Enhancers of Human TRH Receptor: Primary Screen for Enhancers; further: 0% is about no effect
# Settings: TRHR cells, fluo-8 calcium fluorescence, EC20 TRH enhancement; at 2 µM; stronger effect = higher value
# From the text: NIH Chemical Genomics Center [NCGC] NIH Molecular Libraries Probe Centers Network [MLPCN] MLPCN Grant: MH089816-01 Assay Submitter (PI): Marvin Gershengorn This project aims to identify small drug-like molecules that activate (agonists) the thyrotropin releasing hormone (TRH) receptor (TRHR) or enhance its TRH-stimulated activity (allosteric enhancers). TRHR, a drug-accessible cell surface receptor expressed in specific brain regions, and its ligand TRH have been implicated in several central nervous system disorders, including depression and anxiety. Small molecule TRHR agonists or allosteric enhancers that are metabolically stable and able to cross the blood-brain barrier might serve as probes to elucidate the roles of brain TRH receptors in animal models, and might be valuable as lead compounds for the development of drugs to treat patients with central nervous system disorders. Upon TRHR-Gq activation in TRHR cells, intracellular calcium is released from stores in the endoplasmic reticulum. […] This primary screen measures compound-induced enhancement of an EC20 stimulation of the receptor by its native ligand.
# For the HTS assay freshly prepared cells are plated at a density of 2000/well in 3 ul of complete DMEM medium containing 10% serum in 1536-well plates and cultured over night at 37 C in a humidified incubator with 5% CO2. The next day, 2 ul of a no wash calcium dye (ABD Bioquest) was added to the cells and plates were incubated at room temperature for 1 hour. For the assay, assay plates were loaded into the FDSS kinetic plate reader. A 10 cycle (1 second/cycle) baseline measurement is taken and then the FDSS online 1536 pintool delivers 23 nl of compound library (as well as TRH controls) to the plate. The plate is measured for kinetically at 1 cycle/sec for 180 seconds and is considered to be the agonist portion of the assay (eg, compounds which activate a positive calcium response during this portion are flagged as potential agonists). Following the 180 second read, 1 ul of either an EC20 (positive modulation assay) is delivered by an onboard pipette head. Measurements are taken kinetically for an additional 180 seconds. TRHR FDSS Screening Protocol 1. Reagent, 3 uL 2000 cells/well 1536 TC treated Black plate in media containing 10% FCS 2. Time, 18 hours, 33.5C 5% CO2 (cells grown at 37C) 3. Reagent, 2 uL ABD fluo-8 Ca dye 4. Time, 30 min-1.5hrs hours, Room temp (6 plates/batch) 5. Detector, EX 480/EM 530C, FDSS 10 cycles baseline (1sec/cycle) 6. Compound, 23 nL of stock solution from library 7. Detector, EX 480/EM 530C, FDSS 230 cycles (1sec/cycle) Agonist mode 8. Compound, 1 ul EC20 of TRH made up in HEPES HBSS, 10 nM final 9. Detector, EX 480/EM 530C, FDSS 100 cycles (1sec/cycle) Potentiator mode
# Thyrotropin-releasing hormone receptor (Homo sapiens), sequence (P34981 whole entry, looked up): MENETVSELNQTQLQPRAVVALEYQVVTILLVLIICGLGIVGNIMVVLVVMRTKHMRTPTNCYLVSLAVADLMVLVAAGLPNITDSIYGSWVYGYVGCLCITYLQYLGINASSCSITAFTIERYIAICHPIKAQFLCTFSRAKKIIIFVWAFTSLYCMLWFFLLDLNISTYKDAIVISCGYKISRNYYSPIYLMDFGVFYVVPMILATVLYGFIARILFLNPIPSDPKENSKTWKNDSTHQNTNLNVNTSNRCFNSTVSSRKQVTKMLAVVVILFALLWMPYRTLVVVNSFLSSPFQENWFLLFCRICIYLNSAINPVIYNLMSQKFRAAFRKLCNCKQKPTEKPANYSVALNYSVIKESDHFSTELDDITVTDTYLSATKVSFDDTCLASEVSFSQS
row,Compound,enhancement
1,CC(C)Oc1cccc(C(=O)C2CCCN(C3CCOCC3)C2)c1 (stereo not given),5.95% (inactive)
2,CC(C)N(CC#CCC1(O)c2ccccc2-c2ccccc21)C(C)C,-0.877% (inactive)
3,Cc1ccc(-c2nc3ccccc3c(=O)n2-c2ccc(Br)cn2)cc1,3.56% (inactive)
4,O=C(OCCN1CCOCC1)C1(c2ccccc2)CCCC1,-3.33% (inactive)
5,COc1ccc(CNCCc2c[nH]c3ccccc23)cc1OC,8.12% (inactive)
6,CC(C)(C)c1ccc(OC(=O)N2CCCCC2)cc1,2.54% (inactive)
7,O=C(c1cc(S(=O)(=O)N2CCOCC2)ccc1F)N1CCC2(CC1)OCCO2,5.79% (inactive)
8,Cc1cccc(Cn2cccc(C(=O)Nc3ccc4c(c3)OCCO4)c2=O)c1,-1% (inactive)
9,CCC/C(=N\O)c1c[nH]c2ccccc12,-0.263% (inactive)
10,CCC(C)n1c(O)c(/C=N/Nc2nc3c(c(=O)n(C)c(=O)n3C)n2C)c(=O)[nH]c1=S (stereo not given),-2.9% (inactive)
11,C/C(CCc1c[nH]c2ccccc12)=N\O,30.5% (active)
12,CC(C)c1ccc(OCC(=O)N2CCN(C)CC2)c(Br)c1,-3.04% (inactive)
13,C[N+]1(C)CCOC(O)(c2ccc(-c3ccc(C4(O)C[N+](C)(C)CCO4)cc3)cc2)C1 (stereo not given),36.7% (active)
14,Cc1ccc(-n2c(/C=C/c3cccc(C(F)(F)F)c3)nc3ccccc3c2=O)cc1,-5.54% (inactive)
15,CCOP(=S)(OCC)C(O)CCCCCn1c(=O)c(F)cn(C2CCCO2)c1=O (stereo not given),31.8% (active)
